Results filed as inconclusive are left out. Some compounds were tested as several samples or in several runs, with calls that do not always agree. Activity calls are given as the source filed them. The calls were made as follows, unless noted: active = hit-call score of the fitted dose curve at least 0.9, where 1 is the maximum; inactive = score below 0.9.
Tests used:
[1] = read-out: TIMP metallopeptidase inhibitor 1 (TIMP1), TIMP1 (gene 7076); assay: BSK_hDFCGF_TIMP1: BioMAP Diversity Plus: hDFCGF Assay for TIMP metallopeptidase inhibitor 1 (TIMP1) Biomarker Activity (AID 2283062); settings: primary human foreskin fibroblasts; actives raise or lower the signal
How it was run: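 Human skin fibroblasts (primary), hDFCGF system; compound exposure 24 h; TIMP-1 by ELISA; bidirectional fit vs DMSO negative control; overt cytotoxicity by SRB in parallel wells.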

[2] = read-out: Plasminogen activator inhibitor-1 (PAI1), SERPINE1 (gene 5054); assay: BSK_hDFCGF_PAI1: BioMAP Diversity Plus: hDFCGF Assay for Plasminogen activator inhibitor-1 (PAI1) Biomarker Activity (AID 2283066); settings: primary human foreskin fibroblasts; actives raise or lower the signal
How it was run: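 Human foreskin fibroblasts in the hDFCGF system were dosed with compound for 24 h; PAI-1 was quantified by ELISA. Bidirectional curve fitting used DMSO as negative control and baseline.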

[3] = read-out: Interferon-gamma inducible Protein 10 (IP10), CXCL10 (gene 3627); assay: BSK_KF3CT_IP10: BioMAP Diversity Plus: KF3CT Assay for Interferon-gamma inducible Protein 10 (IP10) Biomarker Activity (AID 2283068); settings: primary human keratinocytes with fibroblasts; actives raise or lower the signal
How it was run: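 ELISA read-out of IP-10 after 24 h chemical dosing of human skin primary co-culture (keratinocytes, foreskin fibroblasts). Gain or loss of signal relative to DMSO, bidirectional curve fit.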

[4] = BSK_KF3CT_SRB: Viability Assessment in the BioMAP Diversity Plus: KF3CT Assay (AID 2283069); settings: primary human keratinocytes with fibroblasts;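 also: total protein by sulforhodamine B staining as a cytotoxicity measure; fitted for both signal gain and loss against DMSO baseline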
How it was run: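 Human keratinocyte and foreskin fibroblast co-culture exposed to chemical for 24 h. Total protein measured in parallel cultures by 0.1% sulforhodamine B staining after 10% TCA fixation, read at 560 nm; bidirectional fit relative to DMSO.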

[5] = read-out: Interleukin-1 alpha (IL1a), IL1A (gene 3552); assay: BSK_KF3CT_IL1a: BioMAP Diversity Plus: KF3CT Assay for Interleukin-1 alpha (IL1a) Biomarker Activity (AID 2283070); settings: primary human keratinocytes with fibroblasts; actives raise or lower the signal
How it was run: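 Primary human keratinocyte plus foreskin fibroblast co-culture, dosed and measured at 24 h in 96-well plates. IL-1a level quantified by ELISA; bidirectional fit relative to DMSO.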

[6] = read-out: TIMP metallopeptidase inhibitor 2 (TIMP2), TIMP2 (gene 7077); assay: BSK_KF3CT_TIMP2: BioMAP Diversity Plus: KF3CT Assay for TIMP metallopeptidase inhibitor 2 (TIMP2) Biomarker Activity (AID 2283071); settings: primary human keratinocytes with fibroblasts; actives raise or lower the signal
How it was run: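 Human primary keratinocyte/foreskin fibroblast co-culture dosed with chemical and sampled at 24 h. TIMP-2 levels quantified by ELISA; bidirectional fitting against DMSO negative control as baseline.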

[7] = read-out: Matrix Metallopeptidase 9 (MMP9), MMP9 (gene 4318); assay: BSK_KF3CT_MMP9: BioMAP Diversity Plus: KF3CT Assay for Matrix Metallopeptidase 9 (MMP9) Biomarker Activity (AID 2283074); settings: primary human keratinocytes with fibroblasts; actives raise or lower the signal;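 as to AC50: MMP9 protein level quantified by ELISA in the co-culture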
How it was run: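 Human keratinocyte and foreskin fibroblast co-culture exposed to chemicals for 24 h; MMP9 biomarker measured by ELISA, bidirectional fitting relative to DMSO; cytotoxicity tracked by SRB total protein staining in parallel cultures.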

[8] = read-out: urokinase plasminogen activator (uPA), PLAU (gene 5328); assay: BSK_KF3CT_uPA: BioMAP Diversity Plus: KF3CT Assay for urokinase plasminogen activator (uPA) Biomarker Activity (AID 2283075); settings: primary human keratinocytes with fibroblasts; actives raise or lower the signal
How it was run: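 Primary human keratinocyte/foreskin fibroblast co-culture exposed to chemical; uPA measured by ELISA at 24 h. Bidirectional fit versus DMSO, with parallel SRB total-protein staining for cytotoxicity.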

[9] = BSK_LPS_SRB: Viability Assessment in the BioMAP Diversity Plus: LPS Assay (AID 2283079); settings: primary human HUVEC with PBMC;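 also: total protein by sulforhodamine B absorbance as a cytotoxicity measure; measured one day after compound addition; fitted in both directions against DMSO so loss or gain of signal counts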
How it was run: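 Readout is SRB absorbance at 560 nm (0.1% stain, TCA-fixed parallel cultures) as a total-protein cytotoxicity measure. Cells: primary human umbilical vein endothelium plus peripheral blood mononuclear cells, 24 h after chemical exposure; DMSO served as baseline.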

[10] = read-out: Tumor necrosis factor (Homo sapiens) (UniProt P01375); assay: BSK_LPS_TNFa: BioMAP Diversity Plus: LPS Assay for Tumour Necrosis Factor alpha (TNFa) Biomarker Activity (AID 2283085); settings: primary human HUVEC with PBMC; actives raise or lower the signal
How it was run: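 Human umbilical vein endothelial cells co-cultured with PBMC were exposed to test chemical and TNFa measured by ELISA 24 h after dosing. Bidirectional curve fitting was done relative to DMSO as negative control and baseline.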

[11] = read-out: Vascular cell adhesion molecule 1 (VCAM1), VCAM1 (gene 7412); assay: BSK_LPS_VCAM1: BioMAP Diversity Plus: LPS Assay for Vascular cell adhesion molecule 1 (VCAM1) Biomarker Activity (AID 2283086); settings: primary human HUVEC with PBMC; actives raise or lower the signal
How it was run: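 Human umbilical vein endothelial cells co-cultured with peripheral blood mononuclear cells under LPS stimulation were exposed to test chemical for 24 h. VCAM-1 levels were then measured by ELISA, with bidirectional curve fitting relative to DMSO as negative control and baseline.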

[12] = read-out: CD38, CD38 (gene 952); assay: BSK_SAg_CD38: BioMAP Diversity Plus: SAg Assay for CD38 Biomarker Activity (AID 2283087); settings: primary human HUVEC with PBMC; actives raise or lower the signal
How it was run: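 Fluorescence ELISA of cell-surface CD38 served as the read-out, with either increase or decrease fitted against DMSO controls. Cells were a human umbilical vein endothelium plus PBMC co-culture under SEB/TSST-1 stimulation, measured 24 h after dosing.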

[13] = read-out: Monocyte Chemoattractant Protein-1 (MCP1), CCL2 (gene 6347); assay: BSK_SAg_MCP1: BioMAP Diversity Plus: SAg Assay for Monocyte Chemoattractant Protein-1 (MCP1) Biomarker Activity (AID 2283090); settings: primary human HUVEC with PBMC; actives raise or lower the signal
How it was run: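 MCP-1 levels in the endothelial–PBMC SAg co-culture were quantified by ELISA at 24 h post-dosing; both increases and decreases versus DMSO scored. Cytotoxicity monitored by SRB total protein in parallel cultures.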

[14] = read-out: Monokine induced gamma interferon (MIG), CXCL9 (gene 4283); assay: BSK_SAg_MIG: BioMAP Diversity Plus: SAg Assay for Monokine induced gamma interferon (MIG) Biomarker Activity (AID 2283092); settings: primary human HUVEC with PBMC; actives raise or lower the signal
How it was run: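 Endothelial cells and PBMC were co-cultured, exposed to test chemicals, and sampled 24 h later. MIG was measured by ELISA, and responses were fitted in both directions relative to DMSO.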

[15] = BSK_SAg_Proliferation: Cell Proliferation Assessment in the BioMAP Diversity Plus: SAg Assay (AID 2283095); settings: primary human HUVEC with PBMC;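 also: relative cell number as total protein by SRB absorbance in sub-confluent culture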
How it was run: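 Human umbilical vein endothelial cells co-cultured with peripheral blood mononuclear cells; total protein measured by sulforhodamine B staining (0.1% SRB after 10% TCA fixation), absorbance at 560 nm, at 96 h. Bidirectional fit against DMSO baseline.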

[16] = BSK_SAg_SRB: Viability Assessment in the BioMAP Diversity Plus: SAg Assay (AID 2283096); settings: primary human HUVEC with PBMC;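 also: cells read one day after compound addition; hits may be either gain or loss of signal compared with DMSO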
How it was run: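 Human umbilical vein endothelial cells co-cultured with PBMC, read 24 h after compound dosing. Total protein measured by sulforhodamine B staining (0.1% SRB after 10% TCA fixation, absorbance 560 nm); bidirectional fit versus DMSO baseline.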

[17] = read-out: Collagen I, COL1A1 (gene 1277); assay: BSK_hDFCGF_CollagenI: BioMAP Diversity Plus: hDFCGF Assay for Collagen I Biomarker Activity (AID 2284250); settings: primary human foreskin fibroblasts
How it was run: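 Primary human foreskin fibroblasts (hDFCGF system) exposed to chemical for 24 h; Collagen I measured by ELISA. Activity fitted in the positive direction relative to DMSO baseline, with SRB total-protein staining in parallel cultures for overt cytotoxicity.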

[18] = biological target: Steroid hormone receptor ERR1 (Homo sapiens) (UniProt P11474); assay: ATG_ERRa_TRANS: Attagene TRANS-FACTORIAL HepG2 Assay for human Estrogen-Related Receptor alpha (ERRa) (AID 2282971; active = hit-call score of the fitted dose curve at least 0.9, where 1 is the maximum); settings: HepG2 Attagene TRANS reporter, ERRa transactivation
Chain of Steroid hormone receptor ERR1 (Homo sapiens) (P11474 whole entry, looked up, the tested form may be a part): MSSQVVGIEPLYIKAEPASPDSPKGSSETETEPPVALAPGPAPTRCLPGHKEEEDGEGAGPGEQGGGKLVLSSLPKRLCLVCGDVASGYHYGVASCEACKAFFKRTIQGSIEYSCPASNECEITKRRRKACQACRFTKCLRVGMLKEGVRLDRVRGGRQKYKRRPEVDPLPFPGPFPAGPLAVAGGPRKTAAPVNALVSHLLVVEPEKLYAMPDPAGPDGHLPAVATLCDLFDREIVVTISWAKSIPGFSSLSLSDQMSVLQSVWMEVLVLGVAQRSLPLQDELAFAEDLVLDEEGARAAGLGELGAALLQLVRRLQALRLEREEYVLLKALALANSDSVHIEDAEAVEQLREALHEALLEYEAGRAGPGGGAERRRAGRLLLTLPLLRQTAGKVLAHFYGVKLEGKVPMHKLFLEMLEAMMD
How it was run: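 Reporter transcript induction was quantified by RT-PCR and capillary electrophoresis of FAM-labelled, HpaI-cut products after 24 h treatment of HepG2 cells carrying transiently transfected GAL4-UAS reporter units and an exogenous ERRa-Gal4 fusion; activity scored as increase over DMSO.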

[19] = biological target: Nuclear receptor subfamily 1 group I member 3 (Homo sapiens) (UniProt Q14994); assay: ATG_CAR_TRANS: Attagene TRANS-FACTORIAL HepG2 Assay for human Constitutive Androstane Receptor (CAR) (AID 2282969; active = hit-call score of the fitted dose curve at least 0.9, where 1 is the maximum;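 also: activators raise reporter mRNA above DMSO so AC50 marks induction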); settings: HepG2 Attagene TRANS-FACTORIAL CAR reporter
Chain of Nuclear receptor subfamily 1 group I member 3 (Homo sapiens) (Q14994 whole entry, looked up, the tested form may be a part): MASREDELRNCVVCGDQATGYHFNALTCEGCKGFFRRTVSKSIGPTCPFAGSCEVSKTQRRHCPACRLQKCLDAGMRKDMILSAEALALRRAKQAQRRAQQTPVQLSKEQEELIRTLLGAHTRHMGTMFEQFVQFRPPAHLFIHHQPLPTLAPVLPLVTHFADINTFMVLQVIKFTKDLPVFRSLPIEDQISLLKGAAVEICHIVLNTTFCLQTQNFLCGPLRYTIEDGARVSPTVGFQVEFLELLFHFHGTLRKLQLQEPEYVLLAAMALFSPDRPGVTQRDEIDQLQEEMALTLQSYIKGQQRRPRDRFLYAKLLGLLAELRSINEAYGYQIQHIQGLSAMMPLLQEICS
How it was run: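 HepG2 cells transiently transfected with GAL4-UAS reporter units; TRANS format reads activity of exogenous chimeric NR-Gal4 protein. After 24 h dosing, reporter mRNA quantified by RT-PCR, 6-FAM labelling and capillary electrophoresis; gain of signal fitted against DMSO.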

[20] = biological target: Bile acid receptor (Homo sapiens) (UniProt Q96RI1); assay: ATG_FXR_TRANS: Attagene TRANS-FACTORIAL HepG2 Assay for Farnesoid X Receptor (FXR) (AID 2282979; active = hit-call score of the fitted dose curve at least 0.9, where 1 is the maximum;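 also: hits raise reporter mRNA above DMSO so AC50 marks FXR activation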); settings: HepG2 Attagene TRANS FXR-GAL4 reporter transcription
Chain of Bile acid receptor (Homo sapiens) (Q96RI1 whole entry, looked up, the tested form may be a part): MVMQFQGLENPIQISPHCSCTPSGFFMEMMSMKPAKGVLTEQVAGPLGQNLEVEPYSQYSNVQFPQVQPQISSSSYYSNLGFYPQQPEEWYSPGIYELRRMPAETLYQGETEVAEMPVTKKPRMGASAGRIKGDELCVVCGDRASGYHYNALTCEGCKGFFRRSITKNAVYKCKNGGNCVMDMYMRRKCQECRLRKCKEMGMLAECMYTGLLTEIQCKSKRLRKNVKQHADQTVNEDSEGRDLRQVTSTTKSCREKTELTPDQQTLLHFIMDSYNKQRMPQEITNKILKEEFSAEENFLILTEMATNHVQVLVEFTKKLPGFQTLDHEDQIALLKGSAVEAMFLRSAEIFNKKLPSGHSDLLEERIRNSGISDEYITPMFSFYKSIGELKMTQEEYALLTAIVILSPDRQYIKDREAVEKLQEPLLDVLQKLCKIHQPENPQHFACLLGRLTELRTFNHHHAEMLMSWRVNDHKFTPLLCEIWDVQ
How it was run: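 Transient transfection of HepG2 with multiplexed GAL4-UAS reporter units; exogenous FXR-GAL4 chimera. Dose 24 h → TriZol RNA → oligo(dT) RT → PCR, 6-FAM primer extension, HpaI cut → CE. Gain vs DMSO.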

Measured: AC50

Chain of Tumor necrosis factor (Homo sapiens) (P01375 whole entry, looked up): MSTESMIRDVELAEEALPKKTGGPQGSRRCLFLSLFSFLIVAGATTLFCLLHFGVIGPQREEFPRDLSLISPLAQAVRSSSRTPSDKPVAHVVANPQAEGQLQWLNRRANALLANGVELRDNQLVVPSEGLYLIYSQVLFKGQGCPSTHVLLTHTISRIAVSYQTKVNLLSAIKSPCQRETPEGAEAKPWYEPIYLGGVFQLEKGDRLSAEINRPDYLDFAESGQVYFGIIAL

Cc1c(C(N)=O)cc([N+](=O)[O-])cc1[N+](=O)[O-]
not listed: [18] | [19] | [20]
inactive: all other assays above

C1CN(CCOCCN2CCOCC2)CCO1
not listed: [18] | [19] | [20]
inactive: all other assays above

CCCCC(CC)COC(=O)CS (centres undefined)
inactive: [18]

CCCCCCCCCCCCCCCCCC[N+](C)(C)C
active: [18] 33.8 µM | [20] 15.9 µM | [1] 3.47 µM | [2] 1.13 µM | [3] 3.66 µM | [4] 2.49 µM | [5] 6.81 µM | [6] 1.2 µM | [7] 3.32 µM | [8] 3.33 µM | [9] 2.72 µM | [11] 7.96 µM | [12] 5 µM | [13] 6.02 µM | [14] 8.07 µM | [15] 0.995 µM | [16] 3.82 µM
inactive: [19] | [10]

COc1ccc2ccccc2c1
inactive: [20]

CC(C)C1OCCN1CCOC(=O)NCCCCCCNC(=O)OCCN1CCOC1C(C)C (centres undefined)
active: [17] 1.44 µM
inactive: [1] | [2] | [3] | [4] | [5] | [6] | [7] | [8] | [9] | [10] | [11] | [12] | [13] | [14] | [15] | [16] | [17]

CCCCCCCCCCCCCC
inactive: [19]

— PubChem BioAssay (EPA / NIEHS)
